Our source for the composite z-score and z-score values is PubChem BioAssay.

A short description of test [1]: anti-His antibody binders, primary screen, artefact control for SMM control protein annotation, biochemical, small-molecule microarray, 635 nm fluorescence (AID 1128).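 Note: score merges feature fluorescence with signal-to-noise for each printed compound spot.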 The following applies: anti-His Alexa647 antibody binding, higher = more signal.
Test [2] has as its system Human papillomavirus type 1a E7 protein (residues 1-88). Put plainly: HPV1a E7 small-molecule binders, primary screen, biochemical, small-molecule microarray, residues 1-88, 635 nm (AID 1129). The following applies: small-molecule microarray binding, fluorescence 635 nm; higher = more signal.
In test [3] the target is Focal adhesion kinase 1 (Homo sapiens) (UniProt Q05397). Description: small-molecule microarray binders of FAK, primary screen, biochemical, 635/667 nm fluorescence, BSA, DTT (AID 1130).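 Note: composite of spot emission at 667 nm and signal to noise over triplicate slides.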 The settings on record: PTK2 binding, 635 nm fluorescence, higher = more signal.
Focal adhesion kinase 1 (Homo sapiens), sequence (Q05397 whole entry, looked up): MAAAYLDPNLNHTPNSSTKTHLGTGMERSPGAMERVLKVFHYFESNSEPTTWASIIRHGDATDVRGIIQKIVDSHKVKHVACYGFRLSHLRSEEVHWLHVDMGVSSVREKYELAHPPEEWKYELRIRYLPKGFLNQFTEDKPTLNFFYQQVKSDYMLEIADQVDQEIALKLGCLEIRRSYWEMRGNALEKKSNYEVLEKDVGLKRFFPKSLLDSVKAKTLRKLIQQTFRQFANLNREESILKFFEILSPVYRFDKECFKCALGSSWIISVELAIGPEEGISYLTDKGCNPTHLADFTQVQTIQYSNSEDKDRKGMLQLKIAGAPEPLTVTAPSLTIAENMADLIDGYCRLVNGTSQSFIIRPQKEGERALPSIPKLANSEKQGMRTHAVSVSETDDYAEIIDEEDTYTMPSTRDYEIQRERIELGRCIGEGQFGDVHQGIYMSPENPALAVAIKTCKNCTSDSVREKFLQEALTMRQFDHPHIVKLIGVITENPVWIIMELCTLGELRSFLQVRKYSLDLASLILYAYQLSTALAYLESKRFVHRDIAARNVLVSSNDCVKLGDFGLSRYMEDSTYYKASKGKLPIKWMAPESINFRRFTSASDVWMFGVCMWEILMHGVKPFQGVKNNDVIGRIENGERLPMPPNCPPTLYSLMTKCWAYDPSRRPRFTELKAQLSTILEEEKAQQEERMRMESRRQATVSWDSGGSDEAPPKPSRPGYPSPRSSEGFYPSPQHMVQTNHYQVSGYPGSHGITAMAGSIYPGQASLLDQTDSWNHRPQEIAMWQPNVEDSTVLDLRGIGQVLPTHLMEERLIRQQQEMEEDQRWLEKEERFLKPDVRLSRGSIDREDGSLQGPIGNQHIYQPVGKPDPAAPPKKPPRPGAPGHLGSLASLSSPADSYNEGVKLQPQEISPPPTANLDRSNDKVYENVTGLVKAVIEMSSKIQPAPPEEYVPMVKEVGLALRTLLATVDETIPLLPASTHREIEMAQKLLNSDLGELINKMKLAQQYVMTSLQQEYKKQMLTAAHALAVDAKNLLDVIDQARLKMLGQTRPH
Test [4] concerns Fibrinogen (Alexa647-labelled). Put plainly: fibrinogen binders on compound microarrays, profiling panel, artefact control for SMM control-protein annotation, biochemical, small-molecule microarray, 635/667 nm fluorescence (AID 1131).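 Note: z-score merges 667 nm fluorescence with per-spot signal-to-noise over triplicate slides.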 The following applies: fibrinogen-A647 binding fluorescence, higher = more signal.
The target in test [5] is Follistatin (Homo sapiens) (UniProt P19883). Put plainly: follistatin binders on small-molecule microarrays, primary screen, biochemical, small-molecule microarray, 635/667 nm fluorescence (AID 1132). The settings on record: FST binding, 635 nm fluorescence, higher = more signal.
Follistatin (Homo sapiens), sequence (P19883 whole entry, looked up): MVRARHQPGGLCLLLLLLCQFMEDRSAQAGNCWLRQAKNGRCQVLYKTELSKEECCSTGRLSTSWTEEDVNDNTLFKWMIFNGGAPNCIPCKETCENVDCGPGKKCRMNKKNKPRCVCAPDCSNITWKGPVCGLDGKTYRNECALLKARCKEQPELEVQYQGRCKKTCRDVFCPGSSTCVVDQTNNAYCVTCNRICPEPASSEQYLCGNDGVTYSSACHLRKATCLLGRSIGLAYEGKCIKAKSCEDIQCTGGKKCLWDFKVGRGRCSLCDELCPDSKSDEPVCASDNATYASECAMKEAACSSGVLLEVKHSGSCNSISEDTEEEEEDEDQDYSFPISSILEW
Test [6] addresses Fibroblast growth factor 2 (Homo sapiens) (UniProt P09038). Description: FGF2 binders on small-molecule microarrays, primary screen, biochemical, small-molecule microarray, 635/667 nm fluorescence (AID 1133). The following applies: small-molecule microarray binding, FGF2, fluorescence 635/667; higher = more signal.
The nature of test [7]: mitochondrial membrane potential change in A549 cells, profiling panel, cell-based, JC-1 fluorescence, basal, 24 h, 100 nL (AID 1138).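 Note: A549 lung adenocarcinoma cells under basal conditions with no added stimulus; test concentration not given here.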 The settings on record: higher = more signal.
The next test relates to Lefty1. Put plainly: Lefty1 binders on small-molecule microarrays, primary screen, biochemical, small-molecule microarray, 635/667 nm fluorescence (AID 1139). The settings on record: small-molecule microarray binding, fluorescence 635/667; higher = more signal.
For test [8], the system named is wheat germ agglutinin (Triticum aestivum), Alexa647-labelled. Description: wheat germ agglutinin binders on compound microarrays, profiling panel, artefact control for SMM control-protein annotation, biochemical, small-molecule microarray, 635/667 nm fluorescence (AID 1140).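 Note: score merges 667 nm feature emission with signal to noise over triplicate slides.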 The settings on record: WGA-A647 binding, 635 nm fluorescence, higher = more signal.
For test [9], the target named is Luciferin 4-monooxygenase (Photinus pyralis) (UniProt P08659). Description: firefly luciferase enzyme inhibitors, primary screen, biochemical, luminescence, purified enzyme, 2006 set (AID 1141).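 Note: cell-free assay with purified firefly luciferase at 100 ng per well in PBS; test concentration not given here.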 The following applies: SteadyGlo luminescence, 30 min, higher = more signal, called active from +8 up or from −8 down.
Luciferin 4-monooxygenase (Photinus pyralis), sequence (P08659 whole entry, looked up): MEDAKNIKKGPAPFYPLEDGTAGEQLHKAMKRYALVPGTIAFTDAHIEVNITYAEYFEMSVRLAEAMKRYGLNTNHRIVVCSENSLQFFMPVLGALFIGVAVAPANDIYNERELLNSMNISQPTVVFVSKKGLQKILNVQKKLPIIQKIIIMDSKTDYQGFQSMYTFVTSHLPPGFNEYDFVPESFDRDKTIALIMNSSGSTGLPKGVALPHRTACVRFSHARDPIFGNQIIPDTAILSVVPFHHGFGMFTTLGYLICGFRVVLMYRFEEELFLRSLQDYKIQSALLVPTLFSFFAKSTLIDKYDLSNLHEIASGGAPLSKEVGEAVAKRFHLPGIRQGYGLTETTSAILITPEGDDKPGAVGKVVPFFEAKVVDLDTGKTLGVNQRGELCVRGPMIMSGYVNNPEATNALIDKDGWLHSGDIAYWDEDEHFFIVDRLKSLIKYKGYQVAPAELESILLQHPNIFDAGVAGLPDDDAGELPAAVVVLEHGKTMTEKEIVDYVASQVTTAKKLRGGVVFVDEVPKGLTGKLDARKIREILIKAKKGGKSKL
For test [10], the system named is Wnt5a (protein binding on small-molecule microarray). Description: Wnt5a binders on small-molecule microarray, primary screen, biophysical, 635/667 nm fluorescence (AID 1142).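 Note: fluorescence read at 667 nm with signal to noise per printed feature.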 The settings on record: 635 nm fluorescence, higher = more signal.
The nature of test [11]: cell viability in Huh7 cells, primary screen, cytotoxicity control for HCV replication inhibitor project, CellTiter-Glo luminescence, basal, 48 h (AID 1143).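 Note: Huh7 hepatoma cells carrying a hepatitis C replication reporter with no stimulus; test concentration not given here.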 The following applies: Huh7 HCV replicon, higher = more signal, called active from +8 up or from −8 down.
Test [12] is described as follows: P. aeruginosa biofilm formation inhibitors, primary screen, PAO1 strain, BacTiter-Glo luminescence, LB-PBS (AID 1144). The following applies: 12 h, higher = more signal.
Test [13] is described as follows: CREB reporter modulators without forskolin, primary screen, cell-based, PC12, CRE-LacZ reporter, unstimulated (AID 1145). The settings on record: no forskolin, luminescence, 4.5 h, higher = more signal, called active from +8 up or from −8 down.
A short description of test [14]: CREB reporter modulators under forskolin, primary screen, cell-based, PC12, CRE-LacZ reporter, forskolin-stimulated (AID 1146).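 Note: PC12 cells with 6xCRE LacZ reporter stimulated by forskolin 10 µM; beta-galactosidase reporter signal reflecting CREB driven transcription.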 The following applies: luminescence, 4.5 h, higher = more signal, called active from +8 up or from −8 down.
Test [15] addresses Streptavidin (Streptomyces avidinii) (UniProt P22629). Description: streptavidin binders on small-molecule microarray, primary screen, artefact control for SMM compound annotation, biophysical, 635/667 nm fluorescence (AID 1147).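 Note: signal reflects streptavidin binding to arrayed compounds as a control protein.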 The settings on record: streptavidin binding, higher = more signal.
Test [16] is described as follows: small-molecule binders of probe aInhba, primary screen, biochemical, small-molecule microarray, 635/667 nm fluorescence (AID 1148).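 Note: score merges 667nm spot fluorescence with signal-to-noise for antibody binding to printed compounds.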 The following applies: higher = more signal.
Test [17] has as its target Torsin-1A (Homo sapiens) (UniProt O14656). Put plainly: torsin A binders from cell lysate, primary screen, small-molecule microarray, wild-type, 635/667 nm (AID 1149). The settings on record: COS7 hTOR1A-WT lysate, 635 nm fluorescence, higher = more signal.
Test [18] shares this target. Description: small-molecule binders of mutant TOR1A in lysate, primary screen, cell lysate, small-molecule microarray, COS7 lysate, 635/667 nm fluorescence (AID 1150).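 Note: score pools 667 nm emission and signal to noise measuring lysate protein binding.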 The settings on record: COS7 hTOR1A mutant lysate, 635 nm fluorescence, higher = more signal.
The test system of test [19] is Sonic hedgehog protein (Shh). Description: small-molecule binders of Shh protein, primary screen, biochemical, small-molecule microarray, 635/667 nm fluorescence (AID 1151).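 Note: Shh protein binding to compounds spotted on small-molecule microarray slides; score combines spot fluorescence intensity with signal-to-noise across triplicate slides.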 The settings on record: small-molecule microarray binding, 635 nm fluorescence; higher = more signal.

Calls of active or inactive are those of the source. Unless noted, the rule behind the calls is not given here.

Streptavidin (Streptomyces avidinii), sequence (P22629 whole entry, looked up): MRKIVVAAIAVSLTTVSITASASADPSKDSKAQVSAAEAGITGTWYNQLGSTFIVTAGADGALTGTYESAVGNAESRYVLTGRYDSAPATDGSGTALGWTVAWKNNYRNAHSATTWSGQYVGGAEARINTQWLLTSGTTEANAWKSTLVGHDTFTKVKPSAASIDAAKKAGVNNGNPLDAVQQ
Torsin-1A (Homo sapiens), sequence (O14656 whole entry, looked up): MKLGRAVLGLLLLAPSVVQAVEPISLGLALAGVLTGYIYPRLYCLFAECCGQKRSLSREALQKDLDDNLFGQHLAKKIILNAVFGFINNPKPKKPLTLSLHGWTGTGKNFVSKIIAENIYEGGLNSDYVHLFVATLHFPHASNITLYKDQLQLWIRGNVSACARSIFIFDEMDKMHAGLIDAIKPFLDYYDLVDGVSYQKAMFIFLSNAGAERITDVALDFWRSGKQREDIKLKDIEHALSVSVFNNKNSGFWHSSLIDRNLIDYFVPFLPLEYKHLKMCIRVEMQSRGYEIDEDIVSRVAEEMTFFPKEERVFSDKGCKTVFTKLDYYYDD
Fibroblast growth factor 2 (Homo sapiens), sequence (P09038 whole entry, looked up): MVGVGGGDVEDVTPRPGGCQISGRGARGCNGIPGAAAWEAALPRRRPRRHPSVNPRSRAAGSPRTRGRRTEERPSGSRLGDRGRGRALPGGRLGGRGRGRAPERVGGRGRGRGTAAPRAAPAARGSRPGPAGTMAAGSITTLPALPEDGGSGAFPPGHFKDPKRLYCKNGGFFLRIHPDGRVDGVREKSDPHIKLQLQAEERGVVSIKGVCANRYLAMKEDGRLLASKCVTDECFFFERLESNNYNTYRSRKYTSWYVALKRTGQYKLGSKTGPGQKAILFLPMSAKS

`Cc1ccc(S[C@]2(C(=O)NCC(F)(F)F)CC(=O)N(C3Cc4ccccc4C3)[C@@H]2c2ccc(CO)cc2I)cc1`: the composite z-score is -1.2 in [1]; -0.38 in test [2]; -0.493 in test [3]; -0.161 in test [4]; -1.14 in test [5]; -1.01 in test [6]. Also, the composite z-score with Lefty1 is -1.36; in test [8], 0.0728; in [10], -0.465; in test [15], -0.457; in test [16], -0.0471; with Torsin-1A (Homo sapiens) [17], 0.108. The composite z-score is -0.248 with Torsin-1A (Homo sapiens) [18] and -0.703 in test [19]. Further, the z-score is 0.496 in [7]; -0.727 (inactive) in [9]; -1.42 (inactive) in test [11]; -0.46 (inactive) in [12]; -0.231 (inactive) in test [13]; 0.0489 (inactive) in [14].
Consider `CCN(CC)c1ccc(N2CC=CC34O[C@@H]5/C=C\CCC(C)OC(=O)C5[C@H]3C(=O)N(CCCCCCO)[C@@H]4C2=O)cc1` (stereo not given in full), for which the composite z-score in test [1] is 0.0517; in test [2], -0.089; in test [3], -0.182; in [4] it was -1.59; in test [5], -0.371; in [6] it was -0.361. In addition, the composite z-score in the test with Lefty1 was -0.652; in test [8], 0.524; in test [10], -0.449; in test [15], -0.629; in test [16], -0.359; with Torsin-1A (Homo sapiens) [17], 0.84. The values for the composite z-score (in the test with Torsin-1A (Homo sapiens) [18]; in [19]) were 0.0844 and -0.166, respectively. The z-score in [7] was 0.905; in test [9] it was -1.59 (inactive); in [11], -0.406 (inactive); in [12], 0.398 (inactive); in test [13], 0.886 (inactive); in test [14], 0.57 (inactive).
For the molecule `O=C1C2C=CC(C(O)c3ccccn3)N(Nc3ccccc3F)C2C(=O)N1c1ccccc1` (stereo not given), the composite z-score is -0.0724 in [1]; 0.525 in [2]; 1.27 in test [3]; 0.696 in [4]; 0.101 in test [5]; -0.0308 in [6]. Further, the composite z-score is -0.377 in the test with Lefty1; 0.253 in test [8]; -0.0672 in [10]; 0.429 in test [15]; -0.0986 in test [16]; 0.456 with Torsin-1A (Homo sapiens) [17]. Further, the composite z-score with Torsin-1A (Homo sapiens) [18] was 0.432; in test [19], -0.461. The z-score in test [7] was 1.03; in [9], -0.323 (inactive); in test [11], 0.894 (inactive); in test [12] it was -0.62 (inactive); in test [13], -0.708 (inactive); in test [14], 0.901 (inactive).
As to `C=CCC(OC(C)=O)[C@@H]1[C@@H](N(Cc2ccc(-c3cccc(C(F)(F)F)c3)o2)C(=O)Cc2ccc(OC)cc2)c2cc(OCCCO)ccc2N1C(=O)Cc1ccc(OC)cc1` (stereo not given in full), the composite z-score is -0.381 in test [1]; -1.04 in test [2]; -0.127 in test [3]; -1.31 in test [4]; 0.544 in [5]; 0.283 in [6]. The composite z-score was -0.0334 with Lefty1; 0.0267 in test [8]; -0.294 in [10]; -1.01 in test [15]; -0.154 in test [16]; -2.51 with Torsin-1A (Homo sapiens) [17]. Further, the composite z-score in the test with Torsin-1A (Homo sapiens) [18] is -1.2; in [19], 0.514. In addition, the z-score in test [7] was 0.212; in test [9], 0.781 (inactive); in test [11] it was -3.06 (inactive); in test [12], -1.7 (inactive); in test [13], 0.484 (inactive); in [14], 0.609 (inactive).
In the case of `CN1C(=O)C2C=CC(C(O)C(C)(C)C)N(Nc3ccccc3)C2C1=O` (stereo not given), the composite z-score was 0.218 in [1]; -0.178 in [2]; 0.694 in test [3]; -0.0163 in test [4]; -0.288 in test [5]; -0.695 in test [6]. Further, the composite z-score in the test on Lefty1 was -1.06; in [8] it was -0.062; in test [10], 0.04; in test [15], 0.0034; in test [16], -0.157; in the test with Torsin-1A (Homo sapiens) [17], 0.392. The composite z-score with Torsin-1A (Homo sapiens) [18] is -0.419; in [19] it was -0.624. Further, the z-score is 0.31 in [7]; 0.856 (inactive) in test [9]; 1.07 (inactive) in test [11]; -0.101 (inactive) in [12]; 0.24 (inactive) in test [13]; 0.124 (inactive) in test [14].
